Source: PubChem BioAssay
The list is not random: actives were taken first. Their share in the collection is about 0.87%.
BLM inh = inhibitors of human Bloom syndrome helicase BLM; P54132; recombinant BLM DNA unwinding, fluorescence dequenching; Potency, µM (series often up to 56.1 µM), actives largely listed as inhibitors; 0.2% of 350,000 active; AID 2528; also: nearly all actives have a fitted effect of over 35% in size
GCN5L2 inh-1 = blocks human GCN5L2 histone acetyltransferase. Q92830. GCN5L2 HAT assay, ThioGlo1 CoA-SH fluorescence. Potency, µM (highest dose often 58.9 µM), most hits filed as inhibitors. 0.21% of 390,000 active
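GCN5L2 (20 nM) in 50mM HEPES pH 7.5, 0.1mM EDTA, 0.01% Tween-20 preincubated 15 min with compounds at room temperature. Reaction started with H3(1-25) 75uM, acetyl-CoA 70uM, ThioGlo1 50uM; CoA-thiol fluorescence (Ex340/Em540) read at 0 and 20 min.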
APE1 inh = inhibitors of human APE1 endonuclease | P27695 | 0.35% of 350,000 active | AID 2517 | Potency, µM (doses to about 65.8 µM), usual class: inhibitors | recombinant APE1, TAMRA/BHQ-2 abasic DNA cleavage fluorescence; also: nearly all actives have a fitted effect of over 55% in size
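Kinetic fluorescence read (525 ex/598 em nm, three reads 60 s apart) of AP-site incision; signal = third minus first read. Enzyme 0.75 nM, dual-labelled THF duplex 50 nM, compound preincubation 15 min RT.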
RECQ1 inh-1 = blocks DNA unwinding by human RECQ1; 0.54% of 240,000 active; Potency, µM (highest dose often 57.3 µM), usual class: inhibitors; RECQ1 DNA unwinding, red fluorescence kinetic read; P46063; AID 2549; also: nearly all actives have a fitted effect of over 30% in size
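50 nM RECQ1T1 preincubated 15 min with compound in Tris pH 8.0 buffer with MgCl2, DTT, Tween-20 and 2.5 ug/ml poly(dI-dC); started with 200 nM TAMRA/BHQ-2 forked duplex and 2 mM ATP. Unwinding read as fluorescence (525/598 nm), two reads 2 h apart.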
TDP1 block = TDP1 (human) enzyme inhibition | 0.28% of 350,000 active | recombinant TDP1, AlphaScreen DNA substrate cleavage | Potency, µM (series often up to 130 µM), most hits filed as inhibitors; also: nearly all actives have a fitted effect of over 40% in size
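Signal: AlphaScreen proximity between streptavidin donor and anti-FITC acceptor beads on intact substrate. Reaction: Tdp1 1 nM, substrate 15 nM final, 5 min RT after 15 min compound preincubation.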
RECQ1 inh conf = confirmation of human RECQ1 helicase inhibitors | shares compounds with RECQ1 inh-1 | RECQ1 helicase DNA unwinding, fluorescence | Potency, µM (highest dose often 229 µM), hits mostly inhibitors | 28% of 610 active | AID 2708; also: nearly all actives have a fitted effect of over 45% in size
ADP FP counter = ADP displacement flagged in RECQ1 inhibitor counter-screen | 27% of 530 active | ADP fluorescence polarization displacement counterscreen | Potency, µM (series often up to 228 µM), usual class: inhibitors | AID 2711 | shares compounds with RECQ1 inh-1; also: nearly all actives have a fitted effect of over 45% in size
RECQ1 inh-2 = confirmation of human RECQ1 helicase inhibitors | recombinant RECQ1 DNA unwinding, red fluorescence | Potency, µM (doses to about 119 µM), usual class: inhibitors | 15% of 1,100 active | shares compounds with RECQ1 inh-1; also: nearly all actives have a fitted effect of over 50% in size
GCN5L2 inh-2 = confirmation of human GCN5L2 histone acetyltransferase inhibitors; shares compounds with GCN5L2 inh-1; GCN5L2 HAT, ThioGlo1 CoA fluorescence, 20 min; Potency, µM, usual class: inhibitors; 70% of 140 active; AID 588347
Hits are given with their value; n = inactive; u = inconclusive; x = no result shown; ! = not active in a repeat; [ ] = another dose, or the depositor's remark. Calls follow the shape of the dose curve; as a rule, active = well fitted curve in the direction sought with a large enough effect; inconclusive = small, poorly fitted or top-dose-only effect, or another doubt; inactive = no such curve, though single readings can be large; an effect the other way counts as inactive or inconclusive.

SMILES	BLM inh	GCN5L2 inh-1	APE1 inh	RECQ1 inh-1	TDP1 block	RECQ1 inh-2	others
CCOC(=O)/C(=C/C=C1\Sc2cc(OCC)c(OCC)cc2N1CC)C(C)=O	n	n	u	10µM	n	x	RECQ1 inh conf=u;ADP FP counter=44.7µM
O=C(CSc1nnc(-c2ccco2)c(-c2ccco2)n1)Nc1ccccc1	14µM	u	14µM	10µM	x	n	GCN5L2 inh-2=26
Cc1nnc2ccc(-c3ccc(NS(=O)(=O)c4ccccc4)cc3)nn12	x	n	n	x	n	x
O=C(N/N=C/c1ccc(-c2ccc(S(=O)(=O)Nc3ncccn3)cc2)o1)c1cc2ccccc2cc1O	u	u	u	3.5µM	x	x	RECQ1 inh conf=45µM;ADP FP counter=n;GCN5L2 inh-2=u
CCCCC[C@H](O)/C=C/C=C\C/C=C\C=C\[C@@H](O)CCCC(=O)O	n	x	n	n	n	x
COc1ccc(OC[C@@H](CO)OC)cc1	n[12.4 µM]	x	n[12.4 µM]	n[11.5 µM]	n[21 µM]	x
O=C(C1CCC1)N1CCc2cc(S(=O)(=O)NC3CCCC3)ccc21	n	n	n	n	n	x
Cc1cc(/C=C2\SC(=S)NC2=O)c(C)n1C	n	n	n	0.32µM	n	x	RECQ1 inh conf=45µM;ADP FP counter=10µM
Cc1nc2nc(-c3cccs3)cn2nc1C	n	u	n	n	n	x	GCN5L2 inh-2=36
Cc1c2cnn(CC(=O)Nc3c(F)c(F)cc(F)c3F)c(=O)c2c(C)n1Cc1ccccc1F	u	13µM	u	25µM	n	u	GCN5L2 inh-2=20
CC(C)[C@H](NS(=O)(=O)c1ccc2c(c1)OCCO2)C(=O)OCC(=O)Nc1cc(Cl)ccc1Cl	n	n	n	50.1µM	n	n
CCN(CC)c1cccc(OC2=NS(=O)(=O)c3ccccc32)c1	n	n	n	u	n	n
Cc1c(NC(=O)Nc2ccccc2C(F)(F)F)sc2nc3n(c(=O)c12)CCC(C)CC3 (configuration not stated)	n	n	x	x	n	x
COc1ccc(OC)c(-c2csc(NC(=O)Cn3[nH]c(=O)c4ccccc4c3=O)n2)c1	n	n	n	28µM	n	u
Oc1ccc(C2CNCCc3c2cc(O)c(O)c3Cl)cc1 (configuration not stated)	n	n	n	22.4µM	n	x	RECQ1 inh conf=u;ADP FP counter=44.7µM
c1ccc(CNc2ncnc3ccc(-c4ccc5c(c4)OCO5)cc23)cc1	n	n	n	n	x	x
O=C(O)CCC(=O)N1CCc2cc(S(=O)(=O)NC3CCCC3)ccc21	n	n	n	n	n	x	RECQ1 inh conf=n;ADP FP counter=n
CC(C)(C)c1ccc(OCC(=O)Nc2ccc(C(=O)Nc3ccccc3C(=O)O)cc2)cc1	n	32µM	n	x	n	x	GCN5L2 inh-2=23
CCOC(=O)C1=C(CSc2nc(-c3ccccc3)ccc2C#N)OC(N)=C(C#N)C1c1cccnc1 (configuration not stated)	n	n	n	n	n	x
COc1ccc2[nH]cc(CCNc3ncnc4ccc(-c5ccoc5)cc34)c2c1	n	n	n	u	x	u
O=c1c(-c2ccc(F)cc2)nc2cnc(N3CCOCC3)nc2n1C[C@H]1CCCO1	n	n	n	n	x	x
COc1ccccc1C1CC(=O)Oc2cc3c(cc21)OCO3 (configuration not stated)	n	28µM	32µM	35µM	x	28µM
COCCCn1c(=O)/c(=C\c2ccccc2OC(C)C)s/c1=C(/C#N)C(=O)Nc1ccc(C(=O)O)cc1	n	u	n	u	n	u
Cc1ccc(NC(=O)CSc2nnc(-c3cccc([S+](=O)([O-])N4CCCC4)c3)n2-c2ccccc2)cc1	x	x	n	x	x	x
COc1ccc(OC)c(/C=C2\S/C(=N/NC(=O)c3ccc4ccccc4c3)NC2=O)c1	n	n	n	n	n	x
SMILES	BLM inh	GCN5L2 inh-1	APE1 inh	RECQ1 inh-1	TDP1 block	RECQ1 inh-2	others
Cc1ccc(Cn2c(SCc3ccc(C(=O)O)cc3)nc3cccnc32)cc1	n	n	x	x	n	x
O=C(c1ccncc1)N1CCN(C2CCC(c3ccccc3)CC2)CC1 (configuration not stated)	n	n	n	u	n	n
O=C(O)c1cc(N/N=C/c2ccc(N3CCOCC3)s2)ccc1Cl	n	n	15.8µM	14.1µM	u	x	RECQ1 inh conf=n
Cc1onc(-c2c(F)cccc2Cl)c1C(=O)OCC(=O)c1c[nH]c2ccccc12	n	n	u	22µM	x	n
Cc1ccc(NS(=O)(=O)c2ccc(N3CCCC3=O)cc2)cc1C	x	x	x	x	n	x
CCOC(=O)c1c(-c2ccco2)csc1NC(=O)COC(=O)c1cnccn1	x	11µM	n	x	u	x	GCN5L2 inh-2=u
Cc1cc(=O)c2c(O)c(O)ccc2o1	n	n	u	35µM	n	n
Cc1ccncc1C(=O)O	n	n	n	n	n	x
Cc1cc2nc(-c3ccc[nH]c3=O)n(Cc3ccc(F)cc3)c2cc1C	n	n	n	x	x	x
Cc1oc(C)c2c(=O)ccc3c(c12)OC(N)=C(C#N)C3c1ccccc1Cl (configuration not stated)	u	n	n	u	n	n
CNc1ccc(Br)cc(C(=O)/C=C/c2ccc(OC)cc2OC)c1=O	u	n	n	n	x	x
COc1ccc2c(c1)O[C@H](c1ccc3c(c1)OCO3)[C@@H](OC(=O)NCc1ccco1)C2=O	n	x	n	n	n	x
Cc1csc(N/N=C/c2ccc(O)c([N+](=O)[O-])c2)n1	u	n[0.501 µM]	u	14.1µM	u	x	RECQ1 inh conf=n;ADP FP counter=u
Cc1ccc(NC(=O)c2cc(S(=O)(=O)NCCc3ccccc3)ccc2F)cc1Cl	n	n	n	u	n	n
CC(C)(C)C(=O)Nc1ccc2c(c1)C(=O)C(=O)c1ccccc1-2	x	x	x	x	n	x
Nc1ccc2nc3c(=O)n(CCc4ccccc4)c(=O)[nH]c3nc2c1	n	n	n	n	n	x
O=C(O)CCSc1nnc(COc2cccc3ccccc23)n1-c1cccc(Cl)c1	n	n	n	n	n	x	RECQ1 inh conf=n;ADP FP counter=n
Cc1ccc(S(=O)(=O)NC(=O)Nc2ccc(F)c(F)c2)cc1	n	n	n	x	n	x
CC1(C)CC2CC(C)(CN2S(=O)(=O)c2cccc(C(N)=O)c2)C1 (configuration not stated)	x	n	n	x	n	x
Cc1nn(Cc2c(Cl)cccc2Cl)c(C)c1C(=O)NCc1ccc(C)n1C	n	n	n	u	n	n
CCOc1ccccc1OCCOCCOc1ccccc1[N+](=O)[O-]	n	n	n	n	n	x
CN(c1ccc(F)cc1)S(=O)(=O)c1ccc(Cl)c(C(=O)Nc2ccc3c(c2)CCC3)c1	n	n	n	31.6µM	n	n
